Compounds with a hit are over-represented: about 4.5% of the library has one in this group of screens.
HDAC3 inh: human HDAC3 inhibition; O15379; 320,000 compounds, 0.15% hits; inhibition, % at 8.3 µM; recombinant HDAC3, fluorogenic peptide/trypsin coupled, fluorescence; AID 2718; in the data active = inhibition above about 26%, passing the limit was not always enough; inconclusive = no clear call, values can overlap the other calls
Target sequence (O15379 whole entry, looked up): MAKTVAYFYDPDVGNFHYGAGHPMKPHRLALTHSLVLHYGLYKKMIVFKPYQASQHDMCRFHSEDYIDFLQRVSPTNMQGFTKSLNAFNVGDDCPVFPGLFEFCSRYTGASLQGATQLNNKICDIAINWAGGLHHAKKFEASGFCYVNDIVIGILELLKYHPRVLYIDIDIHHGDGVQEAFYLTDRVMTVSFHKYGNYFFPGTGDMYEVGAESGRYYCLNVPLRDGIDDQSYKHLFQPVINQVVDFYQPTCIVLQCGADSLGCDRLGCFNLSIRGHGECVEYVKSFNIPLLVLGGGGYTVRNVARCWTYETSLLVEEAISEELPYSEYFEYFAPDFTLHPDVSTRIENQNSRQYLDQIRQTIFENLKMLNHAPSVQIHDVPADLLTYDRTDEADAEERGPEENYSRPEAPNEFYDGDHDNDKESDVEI
ALR H2O2 inh: human ALR oxidase inhibition via reduced H2O2; purified ALR, DTT oxidation, H2O2 HRP-luminol luminescence; inhibition, % (test concentration not listed); 290,000 compounds, 3.8% hits; AID 485317;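 active = mean replicate inhibition above about 79%, with every replicate also reaching it, limit read from the data; inconclusive = only one of the two criteria met; inactive = mean below limit and not every replicate reaching it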
Target sequence (P55789 whole entry, looked up): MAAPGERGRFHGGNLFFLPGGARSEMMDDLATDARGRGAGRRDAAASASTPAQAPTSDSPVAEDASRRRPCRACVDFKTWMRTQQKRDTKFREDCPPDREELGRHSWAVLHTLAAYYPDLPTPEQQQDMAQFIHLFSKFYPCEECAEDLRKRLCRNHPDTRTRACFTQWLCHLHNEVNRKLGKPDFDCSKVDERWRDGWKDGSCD
Efflux pump inh: blocks antifungal efflux pumps in multiplex yeast assay; inhibition, % at 10 µM; S. cerevisiae Candida pump triplex, Nile Red efflux; 330,000 compounds, 0.44% hits;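 active = plate passing quality check with inhibition over a set limit, or well fluorescence over plate mean plus 4 SD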;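 note: Nile Red retained in pooled yeast measured as flow cytometry median fluorescence; 0% = buffer negative control and 100% = Enniatin B positive control; higher means more Nile Red kept so more efflux inhibition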
GRK2 aptamer HTS: blocks RNA aptamer binding to human GRK2. P25098. bead flow cytometry, FAM-aptamer displacement from GRK2. inhibition of aptamer binding, % at 10 µM. 330,000 compounds, 0.59% hits;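 active = inhibition of aptamer binding above 40%, roughly 3 SD of noise, on plates passing a quality check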;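 note: median bead fluorescence of bound FAM aptamer so fluorescent compounds give negative values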
Rce1 inhib: inhibitors of yeast Ras-converting enzyme. Q03530. yeast membranes, quenched prenylated peptide cleavage fluorescence. AID 2563. calls only. 290,000 compounds, 0.27% hits;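 active = fall in fluorescence gain of 50% or more versus controls, with final raw signal at or below 3038400; inconclusive = same 50% fall but final raw signal above 3038400; inactive = fall in fluorescence gain under 50%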;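 note: plate controls were neutral control wells for no effect and wells lacking membranes for full effect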
Rtt109 HAT inh: inhibitors of Candida albicans Rtt109/Vps75 histone acetyltransferase; Q5AAJ8; purified Rtt109/Vps75, ThioGlo CoA-SH fluorescence, 4 h; inhibition, % at 34.9 µM; 330,000 compounds, 0.16% hits; AID 540336;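 active = inhibition of at least 50% in every replicate; inconclusive = best replicate reaches 50% inhibition but some replicates fall short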
* = called active by the depositor; i = inactive; ? = inconclusive; . = no result shown; + = active, no number.

SMILES | HDAC3 inh | ALR H2O2 inh | Efflux pump inh | GRK2 aptamer HTS | Rce1 inhib | Rtt109 HAT inh
Cc1ccc(NC(=S)NNc2ccc(C(=O)O)cc2[N+](=O)[O-])cc1C | 0.5 | 98.7* | -0.1 | 2.0 | i | .
O=S(=O)(Nc1ncn[nH]1)c1ccc(Cl)cc1 | -2.7 | -9.4 | -0.1 | 0.0 | i | -10.3
Cc1ccc(S(=O)(=O)NCC2CCC(C(=O)N3CCN(C)CC3)CC2)cc1 (stereo not drawn) | -5.4 | -1.9 | 0.0 | 1.0 | i | -12.0
CC(=O)Nc1ccc(NC(=O)C(C)Sc2n[nH]c(-c3ccc(C)cc3)n2)cc1 (stereo not drawn) | -2.4 | 46.9 | -0.1 | 0.0 | i | 5.7
O=C(CCc1ccc(O)c(O)c1)NNC(=S)NCCc1ccccc1 | -2.5 | 98.6* | -0.7 | 8.0 | i | 6.0
Cc1ccc(Oc2ccc(OCC(=O)NC(C)C(=O)O)cc2)cc1 (stereo not drawn) | -3.1 | -0.2 | -0.1 | 0.0 | i | -2.4
COc1ccc(-c2csc(NC(=O)CSc3nc(C)cs3)n2)cc1 | -4.5 | -6.4 | 0.3 | 0.0 | i | -8.9
COc1ccc(N2CCN(CC(O)COc3ccc(F)cc3)CC2)cc1 (stereo not drawn) | -5.0 | 98.7* | -0.2 | 0.0 | i | -6.7
S=C(Nc1cccnc1)N1CCN(c2ccccc2Cl)CC1 | -0.7 | 8.3 | -0.2 | 0.0 | i | 9.3
CC1CCCCN1CCCNC(=O)C1CCN(c2nnc(-n3cccc3)s2)CC1 (stereo not drawn) | -1.7 | -4.5 | 0.2 | 0.0 | i | 5.3
Nc1nc(-c2ccco2)nn1C(=O)c1ccccc1 | 35.3* | 2.5 | 0.1 | 0.0 | i | -8.0
O=C(CNS(=O)(=O)c1cccc(C(F)(F)F)c1)NC1CCCCCC1 | 7.8 | 1.1 | 0.0 | 0.0 | . | -7.0
COc1ccc2c(CC(=O)OCC(=O)Nc3ccc(C)cc3)coc2c1 | 2.6 | . | -0.1 | 44.0* | . | 12.0
COc1ccc(C(=O)CSC#N)cc1OC | 11.3 | 98.8* | 0.0 | 1.0 | i | -9.3
O=C(CCn1cnc(-c2ccccc2)c1-c1ccccc1)N/N=C/c1ccc(O)cc1 | 10.9 | 89.2* | 0.3 | 0.0 | i | ?
O=C(CCNC(=O)c1ccco1)Nc1ccc(OC(F)(F)F)cc1 | 3.8 | . | -0.1 | 0.0 | i | -7.1
C#CCOCCOCCOCCNc1nc(N2CCOCC2)nc(N2CCN(C(=O)Cn3cc(CCCCN)nn3)CC2)n1 | . | . | . | . | . | 3.8
O=C(c1nc2ccccn2c1CN1CCN(c2ccccc2O)CC1)N1CCCC1 | -3.2 | 98.9* | 0.1 | 0.0 | i | 11.9
N#CCCn1cc(C(CC(=O)c2ccc(Br)cc2)C(=O)O)c2ccccc21 (stereo not drawn) | 3.2 | 90.6* | 0.0 | 14.0 | i | 8.9
COc1cccc(/C=N/NC(=O)C(=O)N/N=C/c2cccc(OC)c2O)c1O | . | . | . | . | . | -3.1
Cc1cc(Cl)c2oc(C(=O)N3CCN(C(=O)c4ccco4)CC3)c(C)c2c1 | -3.6 | 0.1 | -0.1 | 0.0 | + | 2.7
Cn1c(=O)[nH]c(=O)c2c1[nH]c(=S)n2CCCc1ccccc1 | . | . | . | . | i | -8.6
CCN(CC)S(=O)(=O)c1cccc(-c2n[nH]c(=S)n2/N=C/c2ccc(OC(F)F)cc2)c1 | 3.7 | 97.7* | 0.0 | 1.0 | i | 11.2
O=C(Cc1ccc2c(c1)OCCO2)N1CCN(S(=O)(=O)c2cccc(C(F)(F)F)c2)CC1 | 0.4 | 89.5* | 0.3 | 0.0 | i | 1.5
CN(C)C(CNC(=O)CCCN1C(=O)c2cccc3cccc(c23)C1=O)c1ccccc1 (stereo not drawn) | 1.2 | 3.6 | 0.7 | 1.0 | i | -13.0
SMILES | HDAC3 inh | ALR H2O2 inh | Efflux pump inh | GRK2 aptamer HTS | Rce1 inhib | Rtt109 HAT inh
N#C/C(=C/c1ccc(O)c(O)c1)C(=O)NCc1ccc(Cl)cc1 | 5.6 | 22.2 | 0.1 | 2.0 | i | 21.0
CC1Cc2cc(S(=O)(=O)N3CCCCC3C)ccc2N1C(=O)C1CCC1 (stereo not drawn) | -7.6 | -2.3 | 0.1 | 1.0 | i | 16.4
COC(=O)c1ccc(CSCc2ccc(C#N)cc2)cc1 | 3.4 | 3.3 | -0.1 | 0.0 | i | .
O=C1Nc2ccccc2S/C1=C\C(=O)N1CCCC1 | 2.8 | 5.8 | 0.0 | 81.0* | i | .
CN(CC(=O)N1CCN(c2ccccc2)CC1)C1CCCc2ccccc21 (stereo not drawn) | 3.1 | 31.7 | -0.1 | 0.0 | i | -16.8
Cc1cc(-c2nnc3n2N=C(c2ccc(-c4ccccc4)cc2)CS3)n[nH]1 | 14.0 | -10.8 | 0.3 | 1.0 | i | -0.3
O=C(CN1CCN(c2ccc(O)cc2)CC1)Nc1cc(S(=O)(=O)N2CCCC2)ccc1Cl | 6.6 | 90.3* | 0.0 | 0.0 | i | -5.1
CCOc1ccc(NC(=O)C(C)SC(N)=O)cc1 (stereo not drawn) | 3.3 | 98.9* | -0.1 | 1.0 | i | -3.7
CC1CCN(CCCNC(=O)C2CCN(S(=O)(=O)N3CCC4(CC3)OCCO4)CC2)CC1 | -1.0 | -2.7 | -0.1 | 0.0 | i | -9.5
Cn1c(=O)c2[nH]c(N=NNc3ccccc3F)nc2n(C)c1=O | -1.5 | 98.2* | 0.0 | 5.0 | i | 10.6
CN(C)c1ccc(CNC(=O)c2cc(S(=O)(=O)N3CCOCC3)cn2C)cc1 | 2.5 | 97.6* | 0.1 | 2.0 | i | -0.7
O=C(c1ccc2[nH]ccc2c1)N1CCCC(Nc2ccccc2)C1 (stereo not drawn) | . | 98.8* | 0.2 | 0.0 | i | 9.7
O=C1c2c(O)cc(O)cc2O[C@@]12c1c(cc(O)c3c1O[C@H](c1ccc(O)cc1)[C@@H](O)C3)O[C@@H]2c1ccc(O)cc1 | 4.0 | 99.0* | 0.0 | 4.0 | i | 8.1
CCOC(=O)NNC(=O)c1[nH]c2ccc(Br)cc2c1-c1ccccc1 | 2.6 | -0.6 | 0.0 | 0.0 | i | -2.8
COc1ccccc1NC(=O)c1ccc2[nH]c(C)c(C)c2c1 | -7.5 | 86.8* | -0.1 | 4.0 | i | 0.6
CCOC(=O)N1CCN(C(=O)CCCCCn2c(=S)[nH]c3ccsc3c2=O)CC1 | 3.3 | 93.4* | -0.3 | 0.0 | . | -17.1
Cc1ccc(-c2nc(CSc3nc4ccccc4c(=O)n3CCO)cs2)cc1 | -9.3 | 98.4* | 0.6 | 0.0 | i | 25.6
CCN(CC)c1ccc(NC(=O)c2cccc(C)c2OC)c(C)c1 | 5.1 | 99.1* | 0.0 | 1.0 | i | 2.0
CC1(C)CC(NC(=O)c2cc(S(=O)(=O)N3CCOCC3)ccc2Cl)CC(C)(C)N1 | -9.3 | 4.4 | 0.0 | 0.0 | . | 10.8
COc1cc(C#CC#CCN2CCCCC2)ccc1O | 5.5 | 99.2* | 0.0 | 2.0 | i | -5.2
COc1ccccc1N=c1scc(-c2ccc3c(c2)NC(=O)CO3)n1CC1CCCO1 (stereo not drawn) | -4.8 | 99.0* | 0.1 | 0.0 | i | 14.5
Cc1ccc(OCC(=O)NC(=S)Nc2ccc(Br)cn2)cc1C | -14.3 | . | 0.5 | 0.0 | i | 5.0
COc1cc(/C=N/N=C(N)N)ccc1OCc1ccccc1Cl | 9.0 | 15.3 | 0.1 | 0.0 | i | 69.0*
S=c1[nH]cc(-c2ccccc2)[nH]1 | -50.6 | 98.7* | -0.1 | 0.0 | i | 7.7
O=C(COc1coc(CN2CCN(c3cccc(Cl)c3)CC2)cc1=O)NC1CCCC1 | 1.1 | . | 0.0 | 0.0 | i | 1.2
N#CC1(NC(=O)CSc2nc3ccccc3s2)CCCCC1 | 2.9 | 98.4* | 0.0 | 7.0 | . | -1.9
CN1C(C(=O)Nc2ccc(C(=O)O)cc2)=C(O)c2ccccc2S1(=O)=O | -5.9 | 21.6 | -0.1 | 0.0 | . | -7.1
CCc1ccc(Nc2n[n+](-c3ccccc3)c(/C=C/c3ccccc3)s2)cc1 | 0.0 | -2.6 | 0.1 | 0.0 | + | .

Source: PubChem BioAssay (several laboratories)
